# Screening data (PubChem)
# B2AR ag = agonists of human beta-2 adrenergic receptor inducing internalization; P07550; Am2.2-beta2AR cells, FAP receptor internalization, flow cytometry; response, % (no concentration beside the values); 0.43% of 340,000 active; AID 504454;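 active = response above a set limit, near 3 SD of response in nonfluorescent compounds, cut at about 42% in these data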
# NOD2 RIPK2 PPI = NOD2-RIPK2 protein interaction inhibition. O43353. 0.38% of 360,000 active. AID 624267. inhibition, % at 4.98 µM. CHO BLA complementation NOD2-RIPK2, CCF4 ratio; in the data active = inhibition above about 21%;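 also: 0% = vehicle only and 100% = reference blocker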
# Bfl-1 A1 inh = inhibitors of the anti-apoptotic protein A1, read as caspase activation. MEF A1-2A-BIM cells, Caspase-Glo 3/7 luminescence, 3 h; percent of clofoctol response, vehicle zero. caspase activation, % (concentration not given with the values). 0.066% of 330,000 active;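 active = over half of replicate activation scores above 10%, or exactly half above 10 with the replicate mean above 10; inconclusive = replicate mean below 10 yet half the replicates above 10; inactive = over half of replicates below 10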
# TLR4 MyD88 comp = inhibitors of human TLR4-MyD88 binding | O00206+Q99836 | HeLa CL3-4 TLR4/MyD88 BLA complementation, FRET ratio | 0.18% of 200,000 active | inhibition, % at 8.4 µM; in the data active = inhibition above about 25%;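 also: 0% = vehicle and 100% = reference inhibitor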
# TLR9-MyD88 inh = blocks human TLR9 binding to MyD88 | inhibition, % at 4.98 µM | Q9NR96+Q99836 | 0.21% of 340,000 active | CHO BLA complementation TLR9-MyD88, CCF4 FRET ratio;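 active = inhibition above the mean over all tested compounds plus 3 SD, cut at about 21% in these data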;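 also: 0% = DMSO only wells and 100% = clavulanate BLA inhibitor control wells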
# NTR1 ag = activates human neurotensin receptor 1 | P30989 | NTR1-U2OS beta-arrestin-GFP spot imaging, agonist mode | activation, % at 20 µM | 0.17% of 330,000 active | AID 493036;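 active = activation at or above 40% of the spot to cytoplasm intensity ratio, with at least 20 cells analyzed; inconclusive = wells under 20 cells, flagged as cytotoxic or low count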;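 also: 0% = DMSO without peptide and 100% = 100 nM NTR1 peptide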
# Starred values were filed as active, the others as inactive; ? = inconclusive; / = not tested or not shown. Shown are actives, neighbours in structure and some others; about 0.97% of the full set was active somewhere.
SMILES,B2AR ag,NOD2 RIPK2 PPI,Bfl-1 A1 inh,TLR4 MyD88 comp,TLR9-MyD88 inh,NTR1 ag
Cc1cc(C(=O)CSc2nnc(-c3cccc(F)c3)n2N)c(C)n1Cc1ccc2c(c1)OCO2,81.9*,1.4,-0.2,-2.5,5.3,2.0
O[C@@H]1[C@@H](O)C=C2CCN3Cc4cc5c(cc4[C@H]1C23)OCO5 (stereo not given in full),60.7*,6.3,0.5,/,1.7,14.3
O=C(/C=C/c1ccncc1)c1ccc(NC(=O)c2ccccc2F)cc1,51.0*,64.4*,-1.4,9.3,24.6*,/
Cc1ccc2cc(/C=C/C(=O)c3ccco3)c(Cl)nc2c1,55.5*,7.3,0.0,/,/,28.5
COc1cc2oc3ccc(C#Cc4ccc(N)cc4)cc3c(=O)c2cc1OC,17.0,-2.2,-0.4,/,-12.4,/
COc1ccc(C(=O)CC(=O)c2ccc(C(C)(C)C)cc2)cc1,3.1,5.5,/,/,-5.5,/
CCOc1ccc(-n2c(C)cc(C(=O)CCl)c2C)cc1,45.8*,7.9,0.4,20.0,-2.1,11.9
CCC(c1ccc(O)c(O)c1)C(CC)c1ccc(O)c(O)c1 (stereo not given),4.9,-13.8,/,/,-17.6,/
O=C1ON=C(c2ccccc2)/C1=C/c1ccco1,57.6*,0.4,0.8,20.2,-1.4,4.1
Cn1c(=O)c(NCCO)c2c3c(cccc31)C(=O)c1ccccc1-2,-2.3,5.5,-0.2,2.1,3.4,-3.7
O=C(O)c1ccc(N2CCCCCC2)c(N2C(=O)c3ccccc3C2=O)c1,-2.2,2.4,1.1,-15.5,-1.4,0.5
CSc1ccc(CNC2CC2)cc1,-8.1,-1.6,0.3,-7.7,-4.1,-1.3
CCn1c(SCC(=O)Nc2ccc(-c3nc4ccc(C)cc4s3)cc2)nnc1-c1ccccc1,/,/,0.2,2.3,/,1.3
CC(Sc1nc(-c2ccccc2)cc(C(F)(F)F)n1)C(=O)NCCN1CCOCC1 (stereo not given),-22.9,4.2,-0.3,1.1,-4.8,2.0
NC(=O)CSc1nc2cc(Cl)ccc2c(=O)n1C1CCCCC1,-7.6,6.8,-0.4,/,1.5,3.2
CCOc1ccc(OCC)c(NC(=O)Cn2cccc2)c1,-9.0,-4.6,-0.6,0.8,6.4,3.0
CCCCn1c(=N)n(CC(=O)c2ccc([N+](=O)[O-])cc2)c2ccccc21,/,/,1.7,17.7,/,3.7
O=C1ON=C(c2ccccc2)/C1=C/c1ccc(-c2ccccc2[N+](=O)[O-])o1,95.8*,-2.5,0.4,16.0,17.2,/
CCC(=O)NC(=S)Nc1cccc(Cl)c1N1CCCCC1,7.3,-3.7,0.7,-1.7,6.3,49.7*
O=[N+]([O-])c1ccccc1-c1ccc(/C=N/n2cnnc2)o1,0.2,5.5,0.3,2.1,-0.3,0.5
CCCCCCCCOC(=O)c1cc([N+](=O)[O-])c(Sc2ncnc3nc[nH]c23)c([N+](=O)[O-])c1,99.2*,17.8,/,/,-9.4,/
COC(=O)/C=C\C(C#N)(C#N)N=Cc1ccc(OC)cc1,47.1*,-3.0,/,/,-1.4,/
O=C(N/N=C/c1ccccc1)c1ccc(N2CCCC2=O)cc1,63.7*,-12.8,-0.6,/,-0.3,0.7
O=C(C1=C(O)C(=O)N(CCN2CCOCC2)C1c1ccc(F)cc1)c1cc2ccccc2o1 (stereo not given),75.3*,-8.1,0.1,/,5.9,-0.7
COCCN1C(=O)c2oc3ccccc3c(=O)c2C1c1ccc(OC)c(OC)c1 (stereo not given),-2.6,-2.4,-0.9,3.4,-3.9,-3.8
SMILES,B2AR ag,NOD2 RIPK2 PPI,Bfl-1 A1 inh,TLR4 MyD88 comp,TLR9-MyD88 inh,NTR1 ag
CCCc1nc2oc3c(NCC4CCCO4)ncnc3c2c2c1COC(C)(C)C2 (stereo not given),-6.2,-4.6,0.5,-5.8,-1.5,5.2
Cc1ccc2nc(Cl)c(/C=C/C(=O)c3ccco3)cc2c1,8.3,1.0,-1.1,/,-1.9,8.2
NC(=O)CC(NC(=O)c1ccc(Br)cc1)c1ccc(N2CCN(c3ccccc3)CC2)c([N+](=O)[O-])c1 (stereo not given),-13.3,4.9,-0.6,/,-4.5,2.7
CCc1cccc(NC(=O)C2CCN(S(=O)(=O)c3ccc4c(c3)NC(=O)CO4)CC2)c1,2.1,-2.8,9.7*,/,9.9,1.1
CC(c1ccon1)N(C)C(=O)CCc1nnc(Cc2ccc(-c3ccccc3)cc2)o1 (stereo not given),-4.9,-14.8,0.7,11.2,0.9,-0.1
CC(=NO)c1ccc2c(c1)Cc1cc([N+](=O)[O-])ccc1-2,11.1,-3.9,/,/,-1.8,/
O=C1C(O)=C(O)C(=O)c2ccccc21,97.5*,-1.3,1.1,/,-5.6,0.0
Cn1cc(C(=O)c2ccccc2C(=O)O)cc1C(=O)C(Cl)(Cl)Cl,12.4,8.4,0.7,/,-1.8,1.3
Cc1ccc(-c2cc([C@H]3[C@@H]4C=CCC[C@@]4(C)C(=O)N3Cc3ccccc3)ccc2F)cc1,9.5,8.2,-0.5,/,2.4,-2.6
CCOc1ccc(-n2c(SCC(=O)Nc3ccc(Br)cc3)nc3n[nH]c(C)c3c2=N)cc1,-1.2,-4.1,8.4*,-0.4,4.8,1.5
O=C1c2ccccc2C(c2nnnn2Cc2ccccc2)N1CCOc1ccccc1 (stereo not given),/,-11.3,/,/,/,/
CC1N(C)c2cccc3cccc(c23)N1C,-108.3,1.5,0.0,7.3,7.5,-3.3
CC(C)c1cccc(-c2ccc3c(c2)S(=O)(=O)c2cccc(C(=O)NC4CCCC4)c2C3=O)c1,-0.7,-9.1,7.3*,/,-1.4,-0.8
Cn1cnnc1SCc1ccc(C(=O)N=Nc2c(O)n(C)c3ccccc23)cc1,100.1*,-10.4,0.0,-19.8,-6.5,1.0
CCOC(=O)c1ccc(-c2ccc(/C=N/NC(=O)CN(c3cccc(C)c3)S(C)(=O)=O)o2)cc1,11.5,-2.3,17.4*,8.2,1.8,1.1
CC(=O)Nc1ccc(NC(=O)C(C)OC(=O)c2ccc(OCc3c(C)noc3C)cc2)cc1 (stereo not given),1.2,4.8,0.1,-0.1,5.3,-2.2
O=C(COC(=O)/C=C/c1ccc2ccccc2n1)NNC(=O)c1ccccc1,/,-7.8,/,/,0.4,/
Cc1cccc(N2C(=O)c3cccc4c(N5CCCCC5)c([N+](=O)[O-])cc(c34)C2=O)c1C,6.5,-3.8,0.5,5.6,2.5,0.8
COc1ccc2sc(-c3ccc(SC)cc3)c(-c3ccc(O)cc3)c2c1,53.0*,4.9,1.3,/,-2.3,25.2
COc1ccccc1NC(=O)CNC(=O)Cn1c(C)cc2ccccc2c1=O,2.7,-14.9,-1.1,/,-7.7,3.2
O=C(COC(=O)c1ccc2c(c1)OCCO2)Nc1ccccc1C(F)(F)F,/,-5.3,/,/,-14.2,/
CC12CNCC(C)(CN(C(c3ccccc3)c3ccccc3)C1)C2,89.7*,1.1,0.2,-21.5,1.0,15.5
Cc1ccc(S(=O)(=O)NC(=O)Nc2cccc(S(=O)(=O)N(C)C)c2)cc1,-5.6,-4.2,2.0,/,7.3,-1.5
